Inconclusive results are not listed. The source made the active and inactive calls. The call rests on the fitted dose curve. Positions of bridges follow the written chain, without caps; N, C: chain ends. Non-standard residues stand in square brackets, D forms with d. Residues, ends and D or L forms follow the SMILES beside them. hArg = N=C(N)NCCCC[C@H](N)C(=O)O; Mpa = O=C(O)CCS
Assay: qHTS assay to identify small molecule agonists of the NFkB signaling pathway - cell viability counter screen (AID 1159515); further: nearly all actives have a fitted effect of over 55% in size
Conditions: NFkB-bla ME-180 viability, CellTiter-Glo luminescence, 5 h; series mostly up to 61 µM
Description: National Center for Advancing Translational Sciences [NCATS]
NIH Chemical Genomics Center [NCGC]
U.S. Environmental Protection Agency [EPA]
National Institutes of Environmental Health Sciences [NIEHS]
National Toxicology Program [NTP]
U.S. Food and Drug Administration [FDA]
Transcription factors and their stimulated target gene expression play pivotal roles across many cellular processes including responses to environmental stimuli. Proper regulation of associated pathways is critical to maintain cell health and function. Constitutive activation of transcription factor pathways has been implicated in tumors as it may block cellular functions such as apoptosis and lead to invasion and metastasis. One important transcription factor that stimulates gene expression in response to cytokines, UV radiation, and other stimuli is nuclear factor-kappa B (NFkB). To measure activation of the NFkB pathway, the CellSensor NFkB-bla ME-180 cell line (Life Technologies, Carlsbad, CA) that stably expresses beta-lactamase reporter gene under the regulation of a NF-kB response element was used. This assay allows measurement of the NFkB pathway activity induced by compounds in a ME-180 cell line. This system quantitates NF-kB activity using a FRET-based assay system where beta-lactamase expression disrupts FRET, allowing for fluorescent measurement of activity. This cell line has been used to screen the Tox21 10K compound library and to identify compounds that induce the NFkB pathway activity. The cytotoxicity of the Tox21 compound library against the NFkB-bla ME-180 cell line was tested in parallel by measuring cell viability using the CellTiter-Glo assay in the same wells.
Tox21 Assay Protocol Summary:
NFkB-bla ME-180 cells were dispensed at 2,000 cells/6 uL of assay medium per well into black wall/clear-bottom 1536-well plates using a Multidrop Combi (ThermoFisher Scientific, Waltham, MA) dispenser. After the assay plates were incubated at 37 C and 5% CO2 for an overnight, 23 nL of compounds dissolved in DMSO, positive controls or DMSO only was transferred to the assay plate by a Pintool station (Kalypsys, San Diego, CA). The assay plates were incubated at 37 C and 5% CO2 for 5 hr. One uL of LiveBLAzer B/G FRET substrate (Life Technologies) was added using a Flying Reagent Dispenser (Aurora Discovery, San Diego, CA) and the plates were incubated at room temperature for 1.5 hr. Fluorescence intensity (405 nm excitation, 460 nm and 530 nm emissions) was measured using an Envision plate reader (PerkinElmer, Shelton, CT). For cytotoxicity, 3 ul/well of CellTiter-Glo reagent was added into the assay plates using an FRD. After 30 min incubation at room temperature, the luminescence intensity was measured using a ViewLux plate reader (PerkinElmer).
For `O=C1NC(c2ccccc2)(c2ccccc2)C(=O)N1COP(=O)(O)O`, the outcome was “inactive”.
For `CCC/C=C(\C=O)CC`, the outcome was “inactive”.
In the case of `c1ccc(-c2nn[nH]n2)cc1`, the outcome is reported as “inactive”.
With `O=C(O)CNC(=O)CNC(=O)CNC(=O)CSC(=O)c1ccccc1` the outcome was “inactive”.
With `CC(C)=CCC[C@@](C)(O)[C@H]1CC=C(C)CC1` the outcome was “inactive”.
For `O=NN(CCCl)C(=O)NC1CCCCC1`, the outcome was “inactive”.
For `CCCC(=O)OC/C=C(\C)CCC=C(C)C`, the outcome was “inactive”.
With `O=C(CN1CCNCC1)NC1CCCCC1` the outcome was “inactive”.
For `CCCCCCCCCCCCCCCCCCOCCO`, the outcome was “inactive”.
With `NCC1(Cc2noc(=O)[nH]2)CCCCC1` the outcome was “inactive”.
In the case of `CC(=O)OC1CCCCC1C(C)(C)C` (stereo not given), the outcome is reported as “inactive”.
In the case of `CO[Si](CCCn1c(=O)n(CCC[Si](OC)(OC)OC)c(=O)n(CCC[Si](OC)(OC)OC)c1=O)(OC)OC`, the outcome is reported as “inactive”.
With `CCCCC1CCC(O)CC1` (stereo not given) the outcome was “inactive”.
With `CCCCSCCCC` the outcome was “inactive”.
In the case of `CCCC(=O)Nc1ccc(OCC(O)CNC(C)C)c(C(C)=O)c1` (stereo not given), the outcome is reported as “inactive”.
In the case of `CC(O)COC(C)(C)C` (stereo not given), the outcome is reported as “inactive”.
In the case of `CC(S)C(C)S` (stereo not given), the outcome is reported as “inactive”.
With `[O]=[Mo](=[O])=[O]` the outcome was “inactive”.
With `O=C(Cl)c1ccccc1[N+](=O)[O-]` the outcome was “inactive”.
In the case of `CC(=O)Nc1ccc(OC(=O)c2ccccc2OC(C)=O)cc1`, the outcome is reported as “inactive”.
With `CC1CCc2c(N3CCC(O)CC3)c(F)cc3c(=O)c(C(=O)O)cn1c23` (stereo not given) the outcome was “inactive”.
For `OC1OCCOC1O` (stereo not given), the outcome was “inactive”.
With `CN(C)CCN(C)CCO` the outcome was “inactive”.
For `O=C(O)c1cc2ccccc2nc1C(=O)O`, the outcome was “inactive”.
With `COS(=O)(=O)O` the outcome was “inactive”.
In the case of `OC[C@H]1O[C@@H](O[C@@H]2[C@@H](CO)O[C@](O)(CO)[C@H]2O)[C@H](O)[C@@H](O)[C@H]1O`, the outcome is reported as “inactive”.
With `O/N=C/C=N/O` the outcome was “inactive”.
For `CCNC(=O)NCc1cccc(Cl)c1`, the outcome was “inactive”.
In the case of `CC(Oc1cc(Cl)ccc1Cl)C(=O)O` (stereo not given), the outcome is reported as “inactive”.
In the case of `Cc1ccc2c(c1)C(=O)c1ccccc1C2=O`, the outcome is reported as “inactive”.
For `CC1(C)CC(OC(=O)CCCCCCCCC(=O)OC2CC(C)(C)NC(C)(C)C2)CC(C)(C)N1`, the outcome was “inactive”.
In the case of `CC(=O)CCc1ccc(OC(C)=O)cc1`, the outcome is reported as “inactive”.
For `NC(=O)[C@@H]1CSSCCC(=O)N[C@@H](CCCCN=C(N)N)C(=O)NCC(=O)N[C@@H](CC(=O)O)C(=O)N[C@@H](Cc2c[nH]c3ccccc23)C(=O)N2CCC[C@H]2C(=O)N1` ([Mpa][hArg]GDWPC-NH2; disulfide 1-7), the outcome was “inactive”.
In the case of `COc1cc(/C=C/C(N)=O)cc(OC)c1OC`, the outcome is reported as “inactive”.
For `O=C(O)CCCCCC(=O)O`, the outcome was “inactive”.
With `CCCCCC/C=C/C(=O)OC` the outcome was “inactive”.
In the case of `Fc1ccccc1`, the outcome is reported as “inactive”.
For `CC(C)=CCC/C(C)=C/COC=O`, the outcome was “inactive”.
With `CCCc1ccc(O)cc1` the outcome was “inactive”.
For `CO[C@@]1(NC(=O)Cc2cccs2)C(=O)N2C(C(=O)O)=C(COC(N)=O)CS[C@@H]21`, the outcome was “inactive”.

From PubChem BioAssay (Tox21)
